IL1B secr inh – inflammasome signaling inhibition, IL-1 beta readout; THP-1 LPS/ATP IL-1B secretion, AlphaLISA, 16 h; stronger effect = lower value; activity change, % at 57.5 µM; 4.7% of 360,000 active; AID 743279; in the data active means activity change below about -50%; inconclusive means mostly about -30% to -49%
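THP-1 cells pretreated 1 hr with compounds (up to 57.5 uM final), then stimulated with LPS (250 ng/mL final) plus ATP (1.25 mM final); secreted IL-1B measured by AlphaLISA after 16 hr, decreased signal indicating inhibition.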
DT40 TDP1 no CPT – qHTS for Inhibitors of human tyrosyl-DNA phosphodiesterase 1 (TDP1): qHTS in cells in absence of CPT. DT40 Tdp1-/- hTDP1 cells, no CPT, ATP luminescence, 48 h. Potency, µM (series often up to 46.2 µM), for inactives: top-dose activity change, negative = growth inhibition, hits mostly inhibitors. 15% of 420,000 active; further: potency means the concentration at half of the fitted maximal effect; nearly all actives have a fitted effect of over 55% in size
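Chicken DT40 Tdp1-/- cells complemented with human TDP1, screened without camptothecin (DMSO vehicle only), 400 cells/well. Compounds pin-transferred, cells incubated at 37 °C for at least 48 hr. Growth read as ATP-dependent luminescence (CellTiter-Glo, 30 min at RT).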
DT40 TDP1 CPT – growth inhibition of DT40 Tdp1-/-;hTDP1 cells with camptothecin (screen for TDP1 inhibitors). chicken DT40 Tdp1-/-;hTDP1 cells + 20 nM CPT, ATP luminescence, 48 h. Potency, µM (doses to about 46.2 µM), inactives show at the highest dose activity change, negative = growth inhibition, hits mostly inhibitors. 12% of 420,000 active; further: potency means the concentration at half of the fitted maximal effect; nearly all actives have a fitted effect of over 55% in size
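Chicken DT40 Tdp1-/- cells complemented with human TDP1, 400 cells/well, exposed to compounds plus 20 nM camptothecin for at least 48 h at 37 C; viability read as ATP content by CellTiter-Glo luminescence.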
HT1080 IDH1KD tx – kills HT-1080 cells with IDH1 knockdown | HT-1080 IDH1 knockdown viability, ATP luminescence, 48 h | Potency, µM (titrated, usually from 46.1 µM), without a hit: at the highest dose activity, negative = toxicity, most hits filed as cytotoxic | 2% of 360,000 active | AID 686971;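 further: potency means the concentration at half of the fitted maximal effect; 0% = DMSO wells and -100% = cell-free medium wells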
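Cytotoxicity counter-line: IDH1KD HT-1080, 48 h, CellTiter-Glo. Curves classed by r2, magnitude and activity.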
HT1080-NT tox – kills 2HG-producing HT-1080-NT fibrosarcoma cells; HT-1080-NT fibrosarcoma viability, CellTiter-Glo ATP luminescence, 48 h; Potency, µM (series often up to 46.1 µM), inactives show at the highest dose activity, negative = less viability, usual class: cytotoxic; 1.6% of 360,000 active; AID 686970;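 further: NT is the 2HG producing partner of a matched IDH1 knockdown line; potency means the concentration at half of the fitted maximal effect; 0% = DMSO-treated cells and -100% = media-only wells without cells; nearly all actives have a fitted effect of over 55% in size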
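Luminescent CellTiter-Glo readout after 48 hours of compound exposure at 37 degrees C defined viability of HT-1080-NT cells. Activity was normalized to DMSO wells and cell-free media wells; concentration-response curves were fitted and assigned curve classes.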
* marks the source's active call; other numbers are inactive results; ? = inconclusive; nt = no result given; [ ] = dose if it differs, or a comment. Only some compounds are listed: those with a hit (about 19% of all), similar ones and a draw of the others. Unless noted, the call rests on the fitted dose curve; in most records, active means well fitted curve in the direction sought with a large enough effect; inconclusive means small, poorly fitted or top-dose-only effect, or another doubt; inactive means no such curve, though single readings can be large; an effect the other way counts as inactive or inconclusive. Unless noted, on the % scale 0 is the no-effect control and ±100 the full control effect.

SMILES	IL1B secr inh	DT40 TDP1 no CPT	DT40 TDP1 CPT	HT1080 IDH1KD tx	HT1080-NT tox
COC(=O)c1ccc(OCC(O)CN2CCN(C(=O)c3ccco3)CC2)c(OC)c1 (stereo not given)	-14	-12%	4%	-3%	13%
Cc1ccc(C2=CC(=O)CC(C)(C)C2)cc1	12	0%	-12%	2%	-6%
Cc1ccc(CCNC(=O)CN2C(=O)COc3ccc(S(=O)(=O)N4CCOCC4)cc32)cc1	4	19%	-28%	11%	11%
COC(=O)CNC(c1ccccc1)c1cc(Br)ccc1NC(=O)CNC(=O)OCc1ccccc1 (stereo not given)	?	?	-10%	21µM*	?
COc1ccc(NC(=S)Nc2ccc(OCc3ccccc3)cc2)c(OC)c1	34	26µM*	21µM*	-11%	-14%
Cc1cc2ccccc2cc(C)c1=O	7	2%	-3%	12%	1%
CCn1cnc2cc(NCc3ccc(N(C)C)cc3)ccc21	?	18µM*	15µM*	4%	1%
CC(C)N1C(=O)C(=O)N(CC(=O)N(C)c2ccccc2)C1=O	2	0%	2%	14%	-19%[9.24 µM]
O=C(NCc1cccnc1)C(=O)N/N=C/c1ccccc1[N+](=O)[O-]	-16	-9%	-5%	4%	-1%
Cc1nc2scc(C)n2c(=O)c1S(=O)(=O)N1CCN(c2ccccc2F)CC1	89	-25%	?	-3%	9%
Cc1ccc(-n2nc3c(=O)n(CCCC(=O)NCc4ccccc4Cl)nc(C)c3c2C)cc1	-9	18µM*	?	1%	-7%
CSc1nc2c(c(-c3ccccc3)c1C#N)CCC2	-6	6%	-7%	-8%	-3%
CCCCN1CC(N2CCN(Cc3ccccc3)CC2)CS1(=O)=O (stereo not given)	33	?	?	-4%	-6%
Cn1cc([N+](=O)[O-])c(C(=O)NCc2ccccc2)n1	-19	-5%	-6%	-4%	-2%
COc1ccccc1-n1c(SCC(=O)NC2CC2)nc2ccccc2c1=O	-19	5%	?	13%	10%[9.24 µM]
N#C/C(=C\c1c[nH]c2ccccc12)C(=O)NC1CC1	?	-20%	-15%	-7%	-5%
Cc1cc(OC(C)C(=O)NCCN2CCOCC2)c2c(C)cc(=O)oc2c1 (stereo not given)	5	21%	6%	8%	12%
CS(=O)(=O)N(CC(=O)Nc1ccc(CC#N)cc1)c1ccc(C23CC4CC(CC(C4)C2)C3)cc1	?	16µM*	?	10µM*	?
COc1ccc(-c2cc(NC=O)c3ncc(-c4cccc(C(F)(F)F)c4)n3c2)cc1OC	-63*	21µM*	23µM*	21µM*	?
Cc1ccc(-c2noc(CN(C(=O)c3cccs3)C(C)C)n2)cc1	-78*	?	?	-5%	?
O=C(CN1C(=O)CSc2ccc(S(=O)(=O)N3CCOCC3)cc21)NCc1ccc(Cl)cc1	-16	5%	?	-2%	4%
O=C(CSc1nc2c(cnn2-c2ccc(F)cc2)c(=O)[nH]1)Nc1ccc(Br)cc1	nt	6%	-5%	nt	nt
CN(C)C(=O)CCC(=O)N1CCCC(C(=O)c2ccc3c4c(cccc24)CC3)C1 (stereo not given)	-8	15µM*	?	-1%	-18%
O=C(CCSc1ccccc1)Nc1nc2c(s1)CCCC2	-4	10µM*	?	?	-11%
Cc1ccc(Cl)cc1N1CCN(C(=O)C2CCC(=O)N(C3CCCCCC3)C2)CC1 (stereo not given)	30	2.9µM*	6.5µM*	?	-8%
SMILES	IL1B secr inh	DT40 TDP1 no CPT	DT40 TDP1 CPT	HT1080 IDH1KD tx	HT1080-NT tox
CCCn1c(SCC(=O)NCc2ccc3c(c2)OCO3)n[nH]c1=O	8	0%	1%	-3%	-2%
CC1=NN(C(=O)c2ccccc2C)C(O)(c2ccc(Cl)cc2)C1 (stereo not given)	11	?	?	-27%	-20%
O=C(c1ccc2ccccc2n1)N1CCN(c2ccccc2O)CC1	14	-18%	-20%	-7%	-2%
Cc1ccccc1OC(C)C(=O)Nc1cccnc1 (stereo not given)	16	1%	-3%	0%	-6%
O=C(c1cn(Cc2ccccc2)nc1-c1cccnc1)N1CCN(Cc2c(F)cccc2Cl)CC1	17	29µM*	?	2%	2%
CCN(C(=O)c1cc(OC)c(OC)c(OC)c1)C1CCCCC1	35	23µM*	?	-1%	2%
CC(=O)N1c2ccc(S(=O)(=O)N3CCC(C(=O)Nc4cccc(Cl)c4C)CC3)cc2CC1C (stereo not given)	nt	23µM*	15µM*	nt	nt
COC(=O)c1nn(-c2ccc(OC)cc2)c(=O)cc1O	15	-1%	17%	0%	2%
COC(=O)CC1(C(=O)OC)Oc2ccc(Br)cc2C(=O)N1c1cc(Cl)cc(Cl)c1 (stereo not given)	-29	?	?	-2%	?
